In the library only some 2% were active in any assay of this set; here they are far more common.
GC-B act: GC-B (human) receptor activation. HEK293-GC-B cells, CNP EC30, cGMP TR-FRET; 0% at EC30 CNP, 100% saturating CNP. activation, % at 10 µM. 370,000 compounds, 0.11% hits. AID 1920062;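 active = activation at 10 µM reaching about 35% in either raw or pattern-adjusted values, limit read from the data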
ADAM10 inh: inhibitors of human ADAM10; AID 720582; O14672; recombinant ADAM10, EDANS/DABCYL FRET peptide cleavage, 3 h; 370,000 compounds, 0.62% hits; inhibition, % at 7 µM;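 active = inhibition above a per-campaign cutoff equal to the mean of compounds falling between control-based bounds plus 3 SD, cut at about 20% in these data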;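 also: 0% = DMSO wells while the 100% control is not disclosed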
FAS TE block: inhibitors of human fatty acid synthase thioesterase domain; inhibition, % at 15 µM; P49327; AID 602261; 360,000 compounds, 0.67% hits; recombinant FAS-TE, OMFH fluorogenic substrate, fluorescence endpoint;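 active = compounds whose normalised, plate-corrected inhibition of enzyme fluorescence in the single-dose primary screen is 50% or more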;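 also: 0% = DMSO with enzyme and 100% = substrate without enzyme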
NPR1 activator: GC-A (human) enzyme activation | P16066 | HEK293 GC-A cells, cGMP TR-FRET, EC30 ANP; 0% at EC30 ANP, 100% saturating ANP | activation, % at 10 µM | 370,000 compounds, 0.14% hits; in the data active = activation above about 40%
ADAM17 inh: inhibits human ADAM17 | recombinant ADAM17, EDANS/DABCYL FRET peptide cleavage | 370,000 compounds, 0.83% hits | P78536 | inhibition, % at 6.95 µM | AID 720648;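 active = inhibition above the mean of compounds lying between control limits plus 3 SD, set per campaign, cut at about 8.5% in these data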;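 also: 0% = DMSO-only wells as the low control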
ADAM10 confirm: confirmation of inhibitors of human ADAM10; ADAM10 QFRET peptide cleavage, EDANS fluorescence; 2,100 compounds, 1% hits; inhibition, % at 6.95 µM; shares compounds with ADAM10 inh; AID 743208;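 active = inhibition above about 20% chosen separately for each screening run, limit read from the data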;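 also: 0% = DMSO wells and 100% = marimastat wells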
ADAM17 ctr: counter-screen for ADAM10 exosite inhibitors: inhibitors of human ADAM17; 2,100 compounds, 0.5% hits; shares compounds with ADAM10 inh; ADAM17 QFRET peptide cleavage, EDANS fluorescence; AID 743214; inhibition, % at 6.95 µM;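 active = mean triplicate inhibition above the solvent-only control wells' mean plus 3 SD, cut at about 12% in these data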;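 also: 0% = DMSO wells and 100% = marimastat wells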
ADAM10 ctr: ADAM10 inhibition, counter-screen for ADAM17 exosite hits; shares compounds with ADAM17 inh; recombinant ADAM10, EDANS/DABCYL FRET peptide cleavage, 3 h; inhibition, % at 6.95 µM; 2,900 compounds, 47% hits; AID 743256;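 active = mean inhibition over the triplicate runs exceeds the activity threshold set in the earlier primary screen, cut at about 20% in these data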;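 also: 0% = DMSO wells and 100% = marimastat wells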
ADAM17 confirm: confirmation of inhibitors of human ADAM17; shares compounds with ADAM17 inh; recombinant ADAM17, EDANS/DABCYL QFRET peptide cleavage; inhibition, % at 6.95 µM; 2,900 compounds, 65% hits; AID 743257;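 active = mean inhibition across replicates above the hit cutoff set in the primary screen, cut at about 8.5% in these data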;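 also: 0% = DMSO wells and 100% = marimastat wells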
Numbers without * were called inactive; / = no result shown.

SMILES | GC-B act | ADAM10 inh | FAS TE block | NPR1 activator | ADAM17 inh | ADAM10 confirm | ADAM17 ctr | ADAM10 ctr | ADAM17 confirm
COC(=O)C1=C(c2ccc(F)cc2OCc2ccccc2)C[C@@H]2CC[C@H]1N2C(=O)NCc1ccc(N(C)C)cc1 | 1 | 20* | 20 | 0 | 9.7* | 7 | 3 | 14 | 7
CCC(c1nnnn1-c1ccc(OC)cc1)N1CCC(n2c(=O)[nH]c3ccccc32)CC1 (centres undefined) | -2 | 2 | -3 | 2 | 2 | / | / | / | /
Cc1cccc2nc(-c3ccccc3)c(-c3ccc(CN4CCC(n5c(=O)[nH]c6cc(Cl)ccc65)CC4)cc3)nc12 | 3 | -81 | / | -3 | -16 | / | / | / | /
CCOC(=O)c1c(C)n(Cc2ccccc2)c2ccc(OCC(O)Cn3nc(C)nc3C)cc12 (centres undefined) | 33 | -4 | 3 | 24 | 4 | / | / | / | /
CCOC(=O)c1c(C)n(Cc2ccccc2)c2ccc(OCC(O)Cn3nc(C)cc3C)cc12 (centres undefined) | 20 | 33* | 16 | 25 | 12* | 9 | 3 | / | /
Cc1cc(N=Nc2ccccc2C)ccc1N | -11 | 23* | 16 | 6 | 6 | 2 | 0 | / | /
CCOc1cc(CNCCc2c[nH]c3ccccc23)cc(Cl)c1OCC | -4 | 27* | -1 | -1 | 14* | 0 | 0 | 3 | 1
Nc1ccc(N2CCN(Cc3ccccc3Cl)CC2)c(Cl)c1 | 3 | 22* | 1 | -2 | 3 | 3 | 1 | / | /
COC(=O)C1=C(c2ccc(F)cc2OCc2ccccc2)C[C@@H]2CC[C@H]1N2C(=O)NCCc1ccc(F)cc1 | -8 | 27* | 24 | -7 | 11* | 9 | 2 | 29* | 13*
COC(=O)C1=C(c2ccc(F)cc2OCc2ccccc2)C[C@@H]2CC[C@H]1N2C(=O)NCc1cccc(C(F)(F)F)c1 | 4 | 24* | 22 | -2 | 16* | 7 | 2 | 19 | 13*
O=C(CNC(=O)OCc1ccccc1)Nc1ccc(Br)cc1C(=O)c1ccccc1 | -17 | 20* | 24 | -25 | 8 | 6 | 2 | / | /
N#CC1c2ccccc2-n2nncc2CN1C(=O)c1cccnc1 (centres undefined) | 8 | -3 | / | 2 | -5 | / | / | / | /
Cc1ccc2nc(-c3ccc(CN4CCC(n5nnc6ccccc65)CC4)cc3)c(-c3ccccc3)nc2c1 | 13 | -219 | / | 0 | -54 | / | / | / | /
COc1ccc2nc(-c3ccc(CN4CCC(n5nnc6ccccc65)CC4)cc3)c(-c3ccccc3)nc2c1 | 10 | -190 | / | -2 | -41 | / | / | / | /
Clc1ccc([C@H]2CC3CCC2N3)cn1 (some centres undefined) | 3 | -20 | / | 5 | 0 | / | / | / | /
CO[C@H]([C@H](C)/C=C/N(C)C=O)[C@@H](C)C(=O)CC[C@H](C)[C@H](O)[C@H](C)[C@H]1OC(=O)/C=C/C(C)=C/[C@H](O)[C@H](OC)C[C@@H]2C=CC[C@@H](C[C@H](OC)[C@@H](CO)[C@@H](OC)C[C@@H](OC)[C@@H]1C)O2 | -29 | 5 | / | -27 | -1 | / | / | / | /
CCOC(=O)[C@@H]1[C@H]2COc3ccc(Br)cc3[C@@H]2N2C(=O)N(c3cccc(C)c3)C(=O)[C@]12C | -6 | 20* | 24 | -2 | 4 | 4 | 1 | / | /
O=c1[nH]c2cc(Cl)ccc2n1C1CCN(Cc2ccc(-c3nc4ccc(F)cc4nc3-c3ccccc3)cc2)CC1 | 3 | -8 | / | 0 | 0 | / | / | / | /
CCOC(=O)C(O)(c1ccc(N(CC)S(=O)(=O)c2ccccc2)cc1)C(F)(F)F (centres undefined) | 3 | 27* | 10 | -1 | 14* | 0 | 0 | 12 | 5
